# Experimental data reported in the supplement of paper PMC10849652.
# Of roughly 8,800 targets only a part is listed; those with a hit were picked by preference. About 0.5% of all pairs of compound and target were hits.
# Compound: Cc1sc2c(c1C)C(c1ccc(Cl)cc1)=N[C@@H](CC(=O)OC(C)(C)C)c1nnc(C)n1-2
# Assay: log2 fold change, soluble protein after heating vs DMSO (PISA); higher = thermal stabilisation; K562 lysate, 10 uM; active = over 0.2 and 3.5 SD of the protein, either way, in both replicates (recomputed)
# Procedure, shortened: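 K562 pellets were dounce-homogenised in PBS pH 7.4 with 1 mM MgCl2, and the crude extract at 1 mg/mL protein was treated with 10 μM compound for 30 min. Aliquots were heated for 3 min across 48°C-58°C, pooled, and brought to 0.5% NP-40 at 4°C; soluble protein was the supernatant after 21,000xg for 90 min. Soluble protein was quantified by TMTpro 16plex LC-MS/MS with channel sums equalised, and reported as log2 fold change in thermal stability against DMSO controls, with values from duplicates.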
# UniProt O00408, sequence (O00408 whole entry, looked up): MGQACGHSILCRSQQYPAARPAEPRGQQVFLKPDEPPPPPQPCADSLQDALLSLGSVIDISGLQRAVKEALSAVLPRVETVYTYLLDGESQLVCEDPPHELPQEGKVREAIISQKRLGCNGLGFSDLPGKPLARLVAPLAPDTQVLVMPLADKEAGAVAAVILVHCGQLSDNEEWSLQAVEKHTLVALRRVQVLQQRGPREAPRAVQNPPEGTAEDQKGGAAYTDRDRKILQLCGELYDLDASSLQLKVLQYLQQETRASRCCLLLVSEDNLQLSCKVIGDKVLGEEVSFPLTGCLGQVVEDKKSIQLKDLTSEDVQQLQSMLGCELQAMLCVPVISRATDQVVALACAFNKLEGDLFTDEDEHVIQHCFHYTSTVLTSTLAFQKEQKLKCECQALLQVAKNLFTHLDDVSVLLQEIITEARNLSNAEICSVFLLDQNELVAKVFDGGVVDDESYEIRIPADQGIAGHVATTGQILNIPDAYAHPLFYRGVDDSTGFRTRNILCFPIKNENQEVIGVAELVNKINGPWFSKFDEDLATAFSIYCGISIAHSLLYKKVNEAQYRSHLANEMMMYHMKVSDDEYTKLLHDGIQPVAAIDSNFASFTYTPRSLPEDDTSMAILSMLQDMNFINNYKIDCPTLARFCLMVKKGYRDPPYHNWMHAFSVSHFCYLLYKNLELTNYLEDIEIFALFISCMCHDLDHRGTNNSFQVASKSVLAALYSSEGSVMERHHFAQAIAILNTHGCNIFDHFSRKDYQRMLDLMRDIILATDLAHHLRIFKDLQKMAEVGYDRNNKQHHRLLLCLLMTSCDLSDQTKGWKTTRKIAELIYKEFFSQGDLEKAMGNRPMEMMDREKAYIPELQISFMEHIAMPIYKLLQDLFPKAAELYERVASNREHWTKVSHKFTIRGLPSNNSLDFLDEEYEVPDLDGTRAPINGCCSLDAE
# UniProt O60237, sequence (O60237 whole entry, looked up): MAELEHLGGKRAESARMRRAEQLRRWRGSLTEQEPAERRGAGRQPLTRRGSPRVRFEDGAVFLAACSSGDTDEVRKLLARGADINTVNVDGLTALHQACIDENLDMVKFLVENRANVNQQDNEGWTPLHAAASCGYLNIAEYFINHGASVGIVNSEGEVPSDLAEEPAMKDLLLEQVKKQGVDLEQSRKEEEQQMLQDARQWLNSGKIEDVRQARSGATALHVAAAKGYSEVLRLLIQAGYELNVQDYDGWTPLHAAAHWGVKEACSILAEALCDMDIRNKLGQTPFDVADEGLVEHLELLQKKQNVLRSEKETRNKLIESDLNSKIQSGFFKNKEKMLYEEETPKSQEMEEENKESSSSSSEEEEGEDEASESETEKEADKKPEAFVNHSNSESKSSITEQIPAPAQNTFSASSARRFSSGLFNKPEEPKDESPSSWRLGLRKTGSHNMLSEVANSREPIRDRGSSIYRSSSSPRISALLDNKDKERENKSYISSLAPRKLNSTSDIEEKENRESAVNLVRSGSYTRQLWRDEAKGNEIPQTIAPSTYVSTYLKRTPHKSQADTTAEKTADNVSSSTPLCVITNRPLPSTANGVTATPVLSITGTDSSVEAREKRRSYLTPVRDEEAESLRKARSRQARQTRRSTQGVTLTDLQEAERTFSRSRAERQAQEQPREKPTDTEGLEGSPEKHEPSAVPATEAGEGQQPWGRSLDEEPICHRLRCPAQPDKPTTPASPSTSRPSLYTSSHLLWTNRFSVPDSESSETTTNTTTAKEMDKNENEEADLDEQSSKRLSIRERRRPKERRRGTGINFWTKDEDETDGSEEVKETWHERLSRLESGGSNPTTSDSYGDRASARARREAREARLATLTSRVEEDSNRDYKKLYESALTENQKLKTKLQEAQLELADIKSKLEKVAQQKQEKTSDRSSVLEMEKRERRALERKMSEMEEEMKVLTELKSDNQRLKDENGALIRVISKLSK
# UniProt Q96CD2, sequence (Q96CD2 whole entry, looked up): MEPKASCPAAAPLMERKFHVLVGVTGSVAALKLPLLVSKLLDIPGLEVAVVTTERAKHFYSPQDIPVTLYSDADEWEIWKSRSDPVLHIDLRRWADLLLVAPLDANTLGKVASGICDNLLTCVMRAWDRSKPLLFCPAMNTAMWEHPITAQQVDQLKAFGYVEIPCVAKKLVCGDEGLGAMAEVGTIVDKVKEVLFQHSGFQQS
# UniProt O75569, sequence (O75569 whole entry, looked up): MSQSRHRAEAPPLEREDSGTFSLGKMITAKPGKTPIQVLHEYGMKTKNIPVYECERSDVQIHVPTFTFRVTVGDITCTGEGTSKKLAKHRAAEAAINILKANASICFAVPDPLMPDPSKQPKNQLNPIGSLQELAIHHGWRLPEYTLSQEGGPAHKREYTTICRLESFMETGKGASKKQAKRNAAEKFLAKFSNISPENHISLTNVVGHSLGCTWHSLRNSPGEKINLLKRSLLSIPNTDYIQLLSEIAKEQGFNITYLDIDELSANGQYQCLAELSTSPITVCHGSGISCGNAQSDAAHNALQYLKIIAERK
# UniProt P78364, sequence (P78364 whole entry, looked up): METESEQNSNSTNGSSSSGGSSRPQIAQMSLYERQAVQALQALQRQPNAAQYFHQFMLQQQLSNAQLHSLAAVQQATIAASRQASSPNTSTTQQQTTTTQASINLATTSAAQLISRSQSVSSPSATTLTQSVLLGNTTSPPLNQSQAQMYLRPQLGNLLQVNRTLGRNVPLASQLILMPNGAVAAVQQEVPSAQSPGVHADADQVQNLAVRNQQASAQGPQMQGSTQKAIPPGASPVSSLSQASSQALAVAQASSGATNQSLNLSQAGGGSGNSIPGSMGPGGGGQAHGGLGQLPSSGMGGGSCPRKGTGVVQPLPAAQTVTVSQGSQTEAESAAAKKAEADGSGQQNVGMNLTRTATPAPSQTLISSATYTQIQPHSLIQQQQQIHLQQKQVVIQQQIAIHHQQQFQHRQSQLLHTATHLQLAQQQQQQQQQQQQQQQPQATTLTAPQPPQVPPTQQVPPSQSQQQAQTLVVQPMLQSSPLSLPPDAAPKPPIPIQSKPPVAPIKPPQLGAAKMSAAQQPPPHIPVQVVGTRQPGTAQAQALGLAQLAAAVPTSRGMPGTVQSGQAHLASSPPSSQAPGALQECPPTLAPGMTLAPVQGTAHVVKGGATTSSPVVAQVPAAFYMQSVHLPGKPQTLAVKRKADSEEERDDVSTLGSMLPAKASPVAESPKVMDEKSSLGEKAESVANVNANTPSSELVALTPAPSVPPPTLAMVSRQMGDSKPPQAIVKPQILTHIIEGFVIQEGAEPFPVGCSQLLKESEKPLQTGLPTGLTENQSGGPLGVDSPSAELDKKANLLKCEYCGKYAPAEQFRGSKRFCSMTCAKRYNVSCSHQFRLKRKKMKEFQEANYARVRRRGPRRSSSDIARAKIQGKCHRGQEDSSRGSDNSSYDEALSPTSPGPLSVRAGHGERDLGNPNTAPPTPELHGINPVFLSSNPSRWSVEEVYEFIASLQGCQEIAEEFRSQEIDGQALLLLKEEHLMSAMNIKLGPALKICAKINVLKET
# UniProt Q8NA72, sequence (Q8NA72 whole entry, looked up): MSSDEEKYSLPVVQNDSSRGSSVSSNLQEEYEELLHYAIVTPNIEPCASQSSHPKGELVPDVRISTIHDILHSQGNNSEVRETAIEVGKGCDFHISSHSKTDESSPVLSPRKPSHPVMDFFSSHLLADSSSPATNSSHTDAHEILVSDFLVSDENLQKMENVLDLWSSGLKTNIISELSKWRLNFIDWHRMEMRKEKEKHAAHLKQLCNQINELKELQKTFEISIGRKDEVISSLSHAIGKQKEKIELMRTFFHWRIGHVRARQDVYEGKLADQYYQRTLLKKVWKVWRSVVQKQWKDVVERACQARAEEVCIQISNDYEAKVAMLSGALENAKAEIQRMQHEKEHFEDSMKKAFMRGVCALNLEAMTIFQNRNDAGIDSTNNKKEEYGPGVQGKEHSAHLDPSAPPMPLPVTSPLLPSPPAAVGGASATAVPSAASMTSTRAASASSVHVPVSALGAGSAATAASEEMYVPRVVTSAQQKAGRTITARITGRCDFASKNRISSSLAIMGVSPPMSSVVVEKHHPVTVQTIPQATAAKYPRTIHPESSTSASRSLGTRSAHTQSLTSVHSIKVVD
# UniProt O94906, sequence (O94906 whole entry, looked up): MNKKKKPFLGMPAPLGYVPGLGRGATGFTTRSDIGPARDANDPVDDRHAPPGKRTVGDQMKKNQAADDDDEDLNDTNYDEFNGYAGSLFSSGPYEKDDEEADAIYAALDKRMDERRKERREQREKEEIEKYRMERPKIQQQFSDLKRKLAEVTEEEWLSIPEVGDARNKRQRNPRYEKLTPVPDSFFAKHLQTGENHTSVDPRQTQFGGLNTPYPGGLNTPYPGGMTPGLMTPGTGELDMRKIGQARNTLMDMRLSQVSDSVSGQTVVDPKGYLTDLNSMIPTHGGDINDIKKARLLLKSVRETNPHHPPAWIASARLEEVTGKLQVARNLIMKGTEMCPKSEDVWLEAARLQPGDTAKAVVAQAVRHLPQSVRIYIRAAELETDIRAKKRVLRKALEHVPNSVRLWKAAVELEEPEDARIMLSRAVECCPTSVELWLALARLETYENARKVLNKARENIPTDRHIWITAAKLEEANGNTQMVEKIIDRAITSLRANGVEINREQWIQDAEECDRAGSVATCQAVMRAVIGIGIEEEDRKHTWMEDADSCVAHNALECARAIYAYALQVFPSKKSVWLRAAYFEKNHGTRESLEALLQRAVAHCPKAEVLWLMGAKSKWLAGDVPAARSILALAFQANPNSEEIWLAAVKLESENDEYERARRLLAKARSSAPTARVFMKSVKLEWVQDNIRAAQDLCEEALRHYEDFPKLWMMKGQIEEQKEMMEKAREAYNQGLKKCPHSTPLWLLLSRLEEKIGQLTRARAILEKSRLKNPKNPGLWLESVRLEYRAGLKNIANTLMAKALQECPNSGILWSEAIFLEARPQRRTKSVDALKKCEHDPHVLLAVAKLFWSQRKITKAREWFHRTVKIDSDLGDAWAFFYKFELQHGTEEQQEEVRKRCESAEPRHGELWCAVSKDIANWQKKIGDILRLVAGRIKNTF
row,Target,log2 fold change
1,PRKD2 isoform 3 (UniProt Q9BZL6),0.02 (inactive)
2,PIK3C3 (UniProt Q8NEB9),-0.014 (inactive)
3,PCLAF (UniProt Q15004),-0.059 (inactive)
4,PRKRA (UniProt O75569),0.029 (inactive)
5,PSTPIP2 (UniProt Q9H939),0 (inactive)
6,PRIM1 (UniProt P49642),-0.006 (inactive)
7,PRKAR2B (UniProt P31323),-0.002 (inactive)
8,PPP3CA isoform 2 (UniProt Q08209),0.004 (inactive)
9,PPP2R5B (UniProt Q15173),-0.006 (inactive)
10,PDE2A (UniProt O00408),0.039 (inactive)
11,PDCD6IP (UniProt Q8WUM4),0.043 (inactive)
12,PRPF6 (UniProt O94906),-0.01 (inactive)
13,PDS5A (UniProt Q29RF7),-0.011 (inactive)
14,PIP4K2C (UniProt Q8TBX8),-0.023 (inactive)
15,PYCR2 (UniProt Q96C36),0.004 (inactive)
16,POLA1 (UniProt P09884),-0.002 (inactive)
17,PIK3R1 (UniProt P27986),-0.024 (inactive)
18,PPP1R12B isoform 6 (UniProt O60237),-0.145 (inactive)
19,PUM1 isoform 3 (UniProt Q14671),-0.003 (inactive)

row,Target,log2 fold change
1,PXMP4 (UniProt Q9Y6I8),-0.191 (inactive)
2,PCBP2 (UniProt F8W0G4),0.103 (inactive)
3,POC5 (UniProt Q8NA72),0.17 (inactive)
4,PDCD10 (UniProt Q9BUL8),-0.042 (inactive)
5,PLIN2 (UniProt Q99541),-0.018 (inactive)
6,PRIMPOL (UniProt Q96LW4),-0.024 (inactive)
7,PDCD4 (UniProt Q53EL6),0.002 (inactive)
8,PHACTR4 isoform 2 (UniProt Q8IZ21),0.028 (inactive)
9,PTP4A1 (UniProt Q93096),-0.01 (inactive)
10,PRAME (UniProt P78395),-0.008 (inactive)
11,PLEKHF1 (UniProt Q96S99),0.01 (inactive)
12,PIK3R2 (UniProt O00459),0.024 (inactive)
13,PGRMC1 (UniProt O00264),-0.031 (inactive)
14,PPCDC (UniProt Q96CD2),-0.074 (inactive)
15,PTPN6 isoform 4 (UniProt P29350),0.047 (inactive)
16,PWP2 (UniProt Q15269),-0.048 (inactive)
17,PHC1 (UniProt P78364),-0.049 (inactive)
18,PHF14 (UniProt O94880),0.019 (inactive)
